From PubChem BioAssay
Activity calls are given as the source filed them.

Assays:
[1] = small molecules captured by biotinylated probe aFSTL3 – biochemical, small-molecule microarray, fluorescence 635/667, stem cell growth factor project, primary screen (AID 1064); settings: higher = more signal;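 further: measures binding of the biotinylated anti-FSTL3 antibody to printed compounds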
[2] = binders from COS7 lysate, DM2A8 probe, primary screen, torsin A project, cell lysate, small-molecule microarray, fluorescence 635/667 (AID 1065); settings: higher = more signal, COS7 lysate expressing mutant human TOR1A
[3] = small molecules captured by biotinylated probe aFGF2 – biochemical, small-molecule microarray, fluorescence 635/667, stem cell growth factor project, primary screen (AID 1067); settings: higher = more signal;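 further: measures binding of biotinylated aFGF2 protein to printed compounds on slides; z-score merges feature fluorescence and signal-to-noise across triplicate slides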
[4] = small molecules captured by biotinylated probe aFGF10 – biochemical, small-molecule microarray, fluorescence 635/667, stem cell growth factor project, primary screen (AID 1071); settings: higher = more signal;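 further: score merges 667 nm spot intensity and signal to noise from triplicate slides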
[5] = target: Neurogenic locus notch homolog protein 2 (Homo sapiens) (UniProt Q04721); assay: small molecules binding Notch2 protein – biochemical, small-molecule microarray, 635 nm fluorescence, stem cell growth factors, primary screen (AID 1073); settings: higher = more signal
[6] = target: Pro-neuregulin-1, membrane-bound isoform (Homo sapiens) (UniProt Q02297); assay: small molecules binding neuregulin-1 protein – biochemical, small-molecule microarray, fluorescence 635/667, psychiatric disease protein project, primary screen (AID 1075); settings: NRG1 binding, 635 nm fluorescence, higher = more signal;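 further: score combines 667 nm spot fluorescence with signal to noise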
[7] = test system: Neuregulin-1 EGF-like domain; assay: small molecules binding NRG1 EGF domain – biochemical, small-molecule microarray, 635 nm fluorescence, primary screen (AID 1081); settings: higher = more signal;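 further: binding of the protein to compounds printed on small-molecule microarray slides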
[8] = FRG1 expression reporter modulators in myotubes – cell-based, C2C12 myotubes, firefly/Renilla luciferase, luminescence, FRG1 inhibition for FSHD, primary screen (AID 1084); settings: FRG1 promoter luciferase, higher = more signal, called active from +8 up or from −8 down
[9] = small molecules captured by biotinylated probe aFST – biochemical, small-molecule microarray, fluorescence 635/667, stem cell growth factor project, primary screen (AID 1086); settings: higher = more signal;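 further: score merges 667 nm fluorescence with signal-to-noise of each printed compound spot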
[10] = binders of probe aHhip on microarray, primary screen, stem cell growth factor project, biochemical, small-molecule microarray, fluorescence 635/667 (AID 1087); settings: higher = more signal;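 further: score merges spot fluorescence at 667nm with spot signal to noise ratio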

Pro-neuregulin-1, membrane-bound isoform (Homo sapiens), sequence (Q02297 whole entry, looked up, the tested form may be a part, canonical isoform): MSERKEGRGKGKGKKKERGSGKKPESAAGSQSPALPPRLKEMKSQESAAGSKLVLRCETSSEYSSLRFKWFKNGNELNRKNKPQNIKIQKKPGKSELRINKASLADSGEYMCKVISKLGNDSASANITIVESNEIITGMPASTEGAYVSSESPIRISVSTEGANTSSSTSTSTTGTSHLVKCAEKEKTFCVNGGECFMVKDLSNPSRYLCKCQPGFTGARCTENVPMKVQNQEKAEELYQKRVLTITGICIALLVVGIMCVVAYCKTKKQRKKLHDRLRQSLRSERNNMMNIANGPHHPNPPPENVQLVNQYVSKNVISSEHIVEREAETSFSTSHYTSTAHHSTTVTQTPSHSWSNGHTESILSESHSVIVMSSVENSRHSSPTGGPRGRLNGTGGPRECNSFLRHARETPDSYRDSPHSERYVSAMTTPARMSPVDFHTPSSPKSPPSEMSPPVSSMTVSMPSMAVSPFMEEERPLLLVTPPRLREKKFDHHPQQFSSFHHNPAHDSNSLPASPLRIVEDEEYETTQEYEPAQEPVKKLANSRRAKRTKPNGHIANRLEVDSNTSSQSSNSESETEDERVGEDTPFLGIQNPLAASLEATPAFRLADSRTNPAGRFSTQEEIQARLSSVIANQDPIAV
Neurogenic locus notch homolog protein 2 (Homo sapiens), sequence (Q04721 whole entry, looked up, canonical isoform): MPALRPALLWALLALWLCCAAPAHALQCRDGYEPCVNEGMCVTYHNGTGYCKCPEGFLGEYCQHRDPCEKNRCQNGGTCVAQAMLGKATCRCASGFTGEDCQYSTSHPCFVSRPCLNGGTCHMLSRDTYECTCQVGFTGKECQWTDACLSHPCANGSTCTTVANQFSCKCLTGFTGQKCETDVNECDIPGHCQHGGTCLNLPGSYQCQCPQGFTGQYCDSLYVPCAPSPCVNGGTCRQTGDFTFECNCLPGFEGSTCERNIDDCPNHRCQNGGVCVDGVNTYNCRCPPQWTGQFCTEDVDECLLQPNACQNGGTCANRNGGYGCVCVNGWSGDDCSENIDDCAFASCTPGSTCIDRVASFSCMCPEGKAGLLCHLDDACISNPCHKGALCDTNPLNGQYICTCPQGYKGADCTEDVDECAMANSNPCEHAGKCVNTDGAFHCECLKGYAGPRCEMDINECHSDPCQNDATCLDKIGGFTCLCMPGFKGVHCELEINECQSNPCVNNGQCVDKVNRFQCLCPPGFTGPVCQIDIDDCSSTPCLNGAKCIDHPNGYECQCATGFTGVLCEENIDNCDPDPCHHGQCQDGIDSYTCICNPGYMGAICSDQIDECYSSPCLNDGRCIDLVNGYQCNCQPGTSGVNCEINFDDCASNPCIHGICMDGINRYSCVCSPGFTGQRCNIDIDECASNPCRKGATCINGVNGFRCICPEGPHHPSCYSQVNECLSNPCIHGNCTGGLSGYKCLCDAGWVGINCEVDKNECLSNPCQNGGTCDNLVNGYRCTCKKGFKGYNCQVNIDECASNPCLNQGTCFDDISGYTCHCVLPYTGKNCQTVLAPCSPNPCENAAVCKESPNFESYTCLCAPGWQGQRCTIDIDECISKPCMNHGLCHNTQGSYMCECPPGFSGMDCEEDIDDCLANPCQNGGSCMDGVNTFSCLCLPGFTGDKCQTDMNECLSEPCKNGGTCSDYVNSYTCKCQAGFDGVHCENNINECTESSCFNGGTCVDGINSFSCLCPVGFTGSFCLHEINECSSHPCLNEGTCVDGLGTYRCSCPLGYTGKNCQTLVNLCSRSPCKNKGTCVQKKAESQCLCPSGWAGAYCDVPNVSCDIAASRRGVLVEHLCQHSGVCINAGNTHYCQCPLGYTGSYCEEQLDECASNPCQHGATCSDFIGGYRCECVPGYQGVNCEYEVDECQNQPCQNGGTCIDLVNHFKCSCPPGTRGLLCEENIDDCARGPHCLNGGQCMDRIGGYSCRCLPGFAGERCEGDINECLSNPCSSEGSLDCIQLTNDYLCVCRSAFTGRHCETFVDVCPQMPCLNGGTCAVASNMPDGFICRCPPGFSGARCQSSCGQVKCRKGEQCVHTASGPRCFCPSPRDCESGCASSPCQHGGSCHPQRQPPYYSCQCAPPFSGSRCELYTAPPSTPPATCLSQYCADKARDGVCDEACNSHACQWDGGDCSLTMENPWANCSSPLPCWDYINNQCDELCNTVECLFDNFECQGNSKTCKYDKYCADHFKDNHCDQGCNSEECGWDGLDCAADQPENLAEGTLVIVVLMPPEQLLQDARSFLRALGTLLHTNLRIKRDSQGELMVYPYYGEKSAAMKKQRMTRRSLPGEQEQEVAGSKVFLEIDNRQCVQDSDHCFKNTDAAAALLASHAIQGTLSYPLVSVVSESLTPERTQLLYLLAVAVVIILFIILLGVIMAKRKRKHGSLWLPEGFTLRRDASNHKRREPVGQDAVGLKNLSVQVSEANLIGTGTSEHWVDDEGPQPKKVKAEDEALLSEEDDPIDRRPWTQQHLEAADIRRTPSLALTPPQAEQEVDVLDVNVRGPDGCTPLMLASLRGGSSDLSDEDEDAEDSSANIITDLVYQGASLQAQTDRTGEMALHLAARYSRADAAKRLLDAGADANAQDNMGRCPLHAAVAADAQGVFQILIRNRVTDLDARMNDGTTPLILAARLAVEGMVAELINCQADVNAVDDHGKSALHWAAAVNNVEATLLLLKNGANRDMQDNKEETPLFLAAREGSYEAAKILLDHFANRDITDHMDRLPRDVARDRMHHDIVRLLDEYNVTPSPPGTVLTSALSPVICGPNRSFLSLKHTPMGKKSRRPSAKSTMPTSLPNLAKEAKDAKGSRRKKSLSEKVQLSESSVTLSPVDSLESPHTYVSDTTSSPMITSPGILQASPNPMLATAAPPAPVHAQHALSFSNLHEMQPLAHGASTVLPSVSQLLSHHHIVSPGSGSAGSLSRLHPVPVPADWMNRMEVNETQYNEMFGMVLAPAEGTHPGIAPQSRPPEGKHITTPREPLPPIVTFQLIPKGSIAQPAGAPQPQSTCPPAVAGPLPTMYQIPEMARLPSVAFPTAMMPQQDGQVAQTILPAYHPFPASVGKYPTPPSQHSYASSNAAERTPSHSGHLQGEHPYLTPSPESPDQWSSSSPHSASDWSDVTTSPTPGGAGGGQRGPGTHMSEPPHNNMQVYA

Structure (SMILES)	composite z-score [1]	composite z-score [2]	composite z-score [3]	composite z-score [4]	composite z-score [5]	composite z-score [6]	composite z-score [7]	z-score [8]	composite z-score [9]	composite z-score [10]
COCC1=C2[C@@H](CCc3ccccc3)OB(O)C[C@@H]2[C@@H]2C(=O)N(C)C(=O)[C@@H]2C1	-0.136	0.0288	-0.164	0.511	0.21	-0.295	0.843	-3.25 (inactive)	-0.0464	-0.0618
Cc1c(NC(=O)/C(C#N)=C/c2ccccc2Cl)c(=O)n(-c2ccccc2)n1C	-0.183	0.0711	-0.009	0.0417	0.935	0.888	1.12	0.311 (inactive)	1.27	-0.139
C#C[C@@H](CC)O[Si](C#CCCCC#N)(C(C)C)C(C)C	0.0465	0.934	-0.0891	-0.146	-0.604	0.873	0.74	-0.0405 (inactive)	-0.241	-0.236
C=CCOC(=O)[C@H]1[C@@H]2C(=O)O[C@@H](c3ccccc3)[C@@H](c3ccccc3)N2[C@@H](c2ccc(OCCOC(=O)[C@H]3C[C@H]4C(=O)N[C@@H](CCCCNC(C)=O)C(=O)N4[C@H]3c3cccc(OCCO)c3)cc2)[C@]12C(=O)Nc1ccc(I)cc12	0.276	1.01	-0.144	0.818	0.656	1.29	1.26	0.29 (inactive)	2.65	0.215
COCCOC(=O)N1C(=O)[C@@]2(c3ccccc31)[C@H](c1ccccc1OCCO)N1[C@H](c3ccccc3)[C@H](c3ccccc3)OC(=O)[C@H]1[C@@H]2C(N)=O	-0.299	0.692	-0.0015	0.725	1.23	0.133	1.3	-2.08 (inactive)	0.971	-0.0645
C=CCC(OC(C)=O)[C@@H]1[C@@H](N(Cc2ccc(-c3cccc(C(F)(F)F)c3)o2)C(=O)c2cccc3ccccc23)c2cc(OCCCO)ccc2N1C(=O)Cc1ccc(OC)cc1 (stereo not given in full)	-0.238	-0.125	-0.143	-0.0597	-0.386	0.0701	-0.398	0.317 (inactive)	0.378	-0.179
O=C1[C@@H]2[C@@H](CC(COc3ccccc3)=C3[C@@H](CCc4ccccc4)OB(O)C[C@@H]32)C(=O)N1Cc1ccccc1	-0.559	0.242	-0.0737	0.265	0.697	0.81	-0.113	0.0109 (inactive)	0.531	-0.289
O=C(N1CCOCC1)[C@@]1(CCS(=O)(=O)c2ccccc2)N=C(c2ccc(OCCCO)cc2)O[C@H]1c1ccccc1	0.448	1.06	0.0671	0.515	1.45	2.31	1.37	0.419 (inactive)	1.37	-0.191
COCCOC(=O)N1C(=O)[C@@]2(c3cc(C#CCNC(N)=O)ccc31)[C@H](c1ccc(OCCO)cc1)N1[C@H](c3ccccc3)[C@H](c3ccccc3)OC(=O)[C@H]1[C@@H]2C(N)=O	0.423	0.278	0.0541	0.913	1.49	0.897	0.809	0.47 (inactive)	0.715	0.351
COCCOC(=O)N1C(=O)[C@@]2(c3cc(C#CC4(O)CCCCCC4)ccc31)[C@H](C(=O)N1CCN(c3ncccn3)CC1)[C@H]1C(=O)O[C@H](c3ccccc3)[C@H](c3ccccc3)N1[C@@H]2c1ccccc1OCCO	-0.215	0.825	-0.0195	0.452	1.08	0.239	1.05	0.041 (inactive)	0.474	0.0515
O=C1OCCC=C[C@H]2OC34C=CCN(c5ccc(Cl)cc5)C(=O)[C@H]3N(CCCCCCO)C(=O)[C@@H]4C12 (stereo not given in full)	0.43	-0.0789	-0.116	-0.683	-0.879	-0.221	1.24	0.45 (inactive)	-0.257	-0.226
NC(=O)[C@H]1[C@@H]2C(=O)O[C@@H](c3ccccc3)[C@@H](c3ccccc3)N2[C@@H](c2ccc(O)cc2)[C@]12C(=O)Nc1ccccc12	0.339	-1.11	-0.128	-0.171	-1.37	1.81	0.653	-0.977 (inactive)	-0.442	-0.137
C=C(COC)C(=O)CC[C@H](OC(C)=O)c1ccc(OCCO)cc1	-0.198	-0.722	-0.0533	1.21	-0.189	-0.0732	1.1	1.08 (inactive)	0.375	-0.191
CCOC(=O)C1=CCC(c2ccco2)N(S(=O)(=O)c2ccc(C)cc2)C1 (stereo not given)	0.632	-0.0497	0.0061	0.864	1.62	1.46	0.791	-2.47 (inactive)	0.803	0.127
CN(C)C(=O)[C@]1(CCS(=O)(=O)c2ccccc2)N=C(c2ccc(OCCCO)cc2)O[C@@H]1c1ccccc1	0.227	0.398	0.0759	0.88	1.58	1.76	1.35	-1.74 (inactive)	0.968	-0.236
COCC(=C=CC[C@@H](O)c1cccc(OCCO)c1)CCO	-0.117	0.0969	-0.11	0.674	0.234	0.678	1.02	0.604 (inactive)	0.101	-0.0074
C=C(/C(=C/C[C@@H](OC(=O)c1ccncc1)c1cccc(OCCO)c1)c1cnc2ccccc2c1)C(C)C	0.21	0.375	-0.123	1.15	1.22	0.788	1.17	2.61 (inactive)	0.573	-0.116
C=CCN1C(=O)[C@@]2(O[C@@H](CCO)[C@H]([Si](C)(C)c3ccc(OC)cc3)[C@H]2C)c2cc(N3CCOC3=O)ccc21	-0.0204	0.0241	-0.0455	0.448	0.165	1.21	1.09	-1.66 (inactive)	0.162	-0.236
COc1cc(NN2C(C(O)c3cc(OC)c(OC)c(OC)c3)C=CC3C(=O)N(c4ccccc4)C(=O)C32)cc(OC)c1OC (stereo not given)	0.457	0.512	0.432	1.09	1.57	1.79	1.38	0.997 (inactive)	0.669	-0.0631
CC(C)c1ccc(NN2C(C(O)Cc3ccccc3)C=CC3C(=O)N(c4ccccc4)C(=O)C32)cc1 (stereo not given)	0.0399	-0.0235	0.0116	0.408	1.5	1.76	0.593	0.0899 (inactive)	1.36	-0.0645
O=C1C2C=CC(C(O)c3cc(C(F)(F)F)cc(C(F)(F)F)c3)N(Nc3ccccc3F)C2C(=O)N1c1ccccc1 (stereo not given)	0.835	0.554	-0.0049	0.233	0.909	1.85	1.16	0.285 (inactive)	0.967	-0.202
CC(C)CNC(=O)[C@@H]1c2ccccc2C(=O)N(C2CCCCC2)[C@H]1c1ccc(CO)cc1	0.386	-0.754	-0.0962	-0.305	-0.354	1.69	1.28	-1.8 (inactive)	0.0088	0.0497
O=C1O[C@H](c2ccccc2)[C@H](c2ccccc2)N2[C@H]1[C@@H](C(=O)O)[C@]1(C(=O)Nc3ccc(C#CC4(O)CCCCCC4)cc31)[C@H]2c1ccc(O)cc1	-0.252	0.128	-0.166	0.439	-0.0475	1.28	0.866	-0.278 (inactive)	-0.247	-0.134
O=c1cccc(-c2ccco2)o1	-0.539	0.336	-0.132	0.694	0.386	0.904	0.498	0.557 (inactive)	0.0153	-0.0994
C=CCC(OC(C)=O)[C@@H]1[C@@H](N(Cc2cccc3ccccc23)C(=O)c2cccc3ccccc23)c2cc(OCCCO)ccc2N1C(=O)c1ccc2ccccc2c1 (stereo not given in full)	-0.232	-0.124	0.365	0.0197	-0.833	-0.247	-0.313	-2.36 (inactive)	0.268	-0.132
COC(=O)[C@@]1(Cc2ccccc2CN=[N+]=[N-])N=C(c2ccc(OCCCO)cc2)O[C@H]1c1ccccc1	1.4	-0.0284	0.118	-0.774	-0.0293	0.532	1.2	-2.17 (inactive)	0.187	-0.451
COc1ccc([Si](C)(C)[C@H]2[C@H](CC(=O)N3CCC[C@H]3CO)O[C@@]3(C(=O)N(Cc4ccc(N5CCC5=O)cc4)c4ccccc43)[C@@H]2C)cc1	-0.589	0.429	-0.0276	0.299	0.549	0.454	1.1	-4.59 (inactive)	0.485	-0.215
